Results as given in PubChem BioAssay (NCI).
About 83,000 compounds went through this panel and 20% of them were active in at least one assay; those are over-represented in the sample as a whole.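 Interpretation: 100, growth as untreated; towards 0, rising growth inhibition; 0, no net growth; 0 to -100, cell death. Compounds scoring below 10 were considered active.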 Unmarked numbers belong to inactive results. The source made the active and inactive calls.

What was measured:
Assay in all cases: NCI-60 one-dose screen, 48 h (100 = growth as untreated, 0 = no growth, -100 = all killed)
Details in all cases: 10 µM
DU-145 prostate = system: DU-145 prostate
K-562 leukemia = system: K-562 leukemia
MDA-MB-231 breast = system: MDA-MB-231 breast
RXF 393 renal = system: RXF 393 renal
SF-268 CNS = system: SF-268 CNS
SF-295 CNS = system: SF-295 CNS
SF-539 CNS = system: SF-539 CNS
UACC-257 melanoma = system: UACC-257 melanoma
M14 melanoma = system: M14 melanoma
MALME-3M melanoma = system: MALME-3M melanoma

SMILES | growth (DU-145 prostate) | growth (K-562 leukemia) | growth (MDA-MB-231 breast) | growth (RXF 393 renal) | growth (SF-268 CNS) | growth (SF-295 CNS) | growth (SF-539 CNS) | growth (UACC-257 melanoma) | growth (M14 melanoma) | growth (MALME-3M melanoma)
CN(c1ccccc1)c1ncnc2c1ncn2C | 108% | 103% | 109% | 122% | 97.5% | 109% | 107% | 87.9% | 104% | 
CC1(C)S(=O)(=O)OCCOS1(=O)=O | 107% | 100% |  | 114% |  | 97.7% | 100% | 82.2% | 100% | 94.5%
Nc1ncnc2c1nc(N)n2C1OC(CO)C(O)C1O (stereo not drawn) | -21.8% (active) | 19.3% | -16.9% (active) | -59.6% (active) | -57.8% (active) | -70.2% (active) | -94.4% (active) | -56.6% (active) | -85.6% (active) | 
Cc1nc2ccccc2c(C(=O)O)c1O | 127% | 127% | 101% | 107% | 110% |  | 98.1% | 96.7% | 90.3% | 
C[C@]12CC[C@@H]3c4ccc(OCC(=O)O)cc4CC[C@H]3[C@@H]1CCC2=O | 109% | 78.7% | 101% | 115% | 91% | 111% | 97.5% | 93.4% | 97.2% | 
CCNc1nc2c(cnn2C)c(=O)[nH]1 | 113% | 98.2% | 110% | 94.6% | 104% | 103% | 104% | 115% | 99.3% | 
C=CCc1cc(C(C)=O)cc(OC)c1O | 105% | 107% | 92.1% | 95.5% | 96.8% | 119% | 125% | 99% | 105% | 
Cc1cc(OCCO)cc(C)c1Cl | 117% | 118% | 114% | 134% | 109% | 130% | 111% | 110% | 112% | 
CC(C)NC(=O)OCc1c(COC(=O)NC(C)C)c(-c2ccc(Cl)c(Cl)c2)n2c1SCC2 | 41.6% | 34.1% |  | 6.56% (active) |  | 27.3% | 32% | 32.3% |  | 62.9%
O=C(c1ccc(O)cc1)c1ccc(O)cc1 | 110% | 102% | 125% | 113% | 102% | 102% | 100% | 96.2% | 98.7% | 
O=C(O)C(c1ccccc1)C(O)c1ccccc1 (stereo not drawn) |  | 100% | 102% | 107% | 105% | 96.5% | 98.4% | 85.7% | 104% | 117%
O=S(=O)(O)C(Nc1ccccc1)c1ccccc1 (stereo not drawn) | 110% | 87.6% | 99.1% |  | 107% | 107% | 93.6% | 140% | 98.7% | 
S=C(Nc1ccccc1)N1CCCCC1 |  | 110% | 98.5% | 109% | 107% | 98.2% | 96.7% | 95.9% | 97.3% | 107%
CC(=O)Nc1cccc(Cl)c1C | 106% |  | 99.5% | 106% | 92.3% | 105% | 107% | 84.9% | 108% | 101%
O=C(O)c1cccc([N+](=O)[O-])c1O | 109% | 106% | 103% |  | 106% | 90.8% | 114% | 107% | 94.1% | 
O=C1c2ccccc2C(=O)N1OCc1ccccc1 | 112% |  | 104% | 122% | 106% | 110% | 102% | 122% | 108% | 98.2%
COc1cc(OC)c2ccc(=O)oc2c1 | 102% |  | 93.4% | 123% | 102% | 100% | 106% | 98.1% | 115% | 136%
Cc1ccccc1N=C(c1ccccc1)C1C(=O)c2ccccc2C1=O |  | 61.8% | 98.7% |  | 88.1% | 93.6% | 77.8% | 96% | 78% | 
Nc1ccc(CC(=O)O)c(N)c1 |  | 104% | 103% | 102% | 94% | 104% | 102% | 101% | 100% | 94.3%
CCCNc1ccc(C2=NCCCN2)cc1 | 103% | 89.8% | 98.7% |  | 98.9% | 91% | 102% | 99.8% |  | 
O=C(N/N=C/c1ccccc1O)Nc1nn[nH]n1 | 116% | 128% | 102% |  | 113% | 102% | 96.9% | 104% | 103% | 
CC1=C(/C=C/C(C)=C/C=C/C(C)=C/CO)C(C)(C)CCC1 | 112% |  | 102% |  | 114% | 110% | 105% | 99.9% | 104% | 120%
CCn1c(=O)n(C)c2c(=O)n(C)c(=O)n(C)c21 |  | 107% | 110% | 109% |  |  | 106% | 99% | 101% | 
CC1CCC(C(=O)O)N1 (stereo not drawn) |  | 98.4% | 102% | 109% | 97.5% | 101% | 95% | 103% | 102% | 102%
CN(C)c1ccc(CNC(C(=O)c2ccccc2)c2ccccc2)cc1 (stereo not drawn) |  | 94.8% | 107% |  | 96.9% | 98.1% | 111% | 94.9% | 114% | 94.2%
C[C@@H](c1ccccc1)[C@@H](C(=O)O)c1ccccc1 | 114% | 110% | 110% |  | 106% | 98.6% | 96.5% | 98.8% | 101% | 
Nc1ccc(C(=O)c2ccc(N)c(Br)c2)cc1Br |  | 15.7% | 24.8% | -17.4% (active) |  | 17.6% | -11.2% (active) | 67.1% |  | 78.8%
O=[N+]([O-])c1ccc(O)c(S(=O)(=O)O)c1 | 110% |  | 88.7% | 117% | 114% | 102% | 100% | 99.3% | 109% | 127%
